# Screening results from PubChem BioAssay.
# A selection: hits, their analogues and other compounds. The true share with any hit is near 11%.
# AMA1-RON2 inh = AMA1-RON2 (P. falciparum) interaction inhibition | AlphaScreen AMA1-biotinylated RON2 peptide binding | Potency, µM (top dose mostly 58.2 µM), for inactives: at the highest dose activity change, negative = inhibition, hits mostly inhibitors | actives 0.2% (n = 360,000) | AID 720542;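 note: 0% = vehicle wells and -100% = peptide control; nearly all actives have a fitted effect of over 45% in size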
#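 AMA1 (3D7) with his tag at 25 nM final met compounds first, then biotinylated RON2 peptide at 25 nM; detection used donor plus acceptor beads, 10 µg/mL apiece, read by AlphaScreen after 30 min at room temperature.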
# Pf growth 48h = P. falciparum growth inhibition at 48 hours (one generation) | P. falciparum luciferase growth in erythrocytes, 48 h | Potency, µM (doses to about 28.7 µM), for the others: top-dose activity change, negative = inhibition, usual class: inhibitors | actives 5.9% (n = 310,000) | AID 504832
#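 Here the parasites carry a stable luciferase gene and grow inside erythrocytes in Albumax-based RPMI medium with compound for one erythrocytic cycle. Activity is scored as loss of luminescent signal.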
# AmpC detergent = inhibitors of E. coli AmpC beta-lactamase with detergent; actives 0.041% (n = 370,000); AmpC hydrolysis of nitrocefin, absorbance 480 nm, 0.01% Triton; P00811; Potency, µM (series often up to 114 µM), without a hit: at the top dose activity change, negative = inhibition, most hits filed as inhibitors;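 note: 0% = no-compound wells and -100% = no-enzyme wells; nearly all actives have a fitted effect of over 25% in size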
# Target sequence (P00811 whole entry, looked up): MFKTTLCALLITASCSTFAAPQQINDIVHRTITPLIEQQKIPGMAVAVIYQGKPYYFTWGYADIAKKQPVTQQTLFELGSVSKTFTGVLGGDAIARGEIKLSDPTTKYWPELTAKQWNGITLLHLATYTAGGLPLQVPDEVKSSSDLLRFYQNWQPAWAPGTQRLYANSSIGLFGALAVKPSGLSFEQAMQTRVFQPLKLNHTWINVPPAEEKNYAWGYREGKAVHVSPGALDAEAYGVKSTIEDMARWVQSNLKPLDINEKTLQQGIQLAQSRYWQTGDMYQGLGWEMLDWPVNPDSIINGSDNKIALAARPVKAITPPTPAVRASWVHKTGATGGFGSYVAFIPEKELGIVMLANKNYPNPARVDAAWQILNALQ
#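 20 mM phosphate pH 7.0 + 0.01% (detergent screen) or 0.0001% Triton X-100; 5.3 nM AmpC reagent; cpd preinc 15 min RT; nitrocefin (800 uM stock) to start; A480 q20 s × 4 min; Activity was normalised to no-enzyme and no-compound control wells.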
# Pf growth 96h = inhibits malaria parasite growth, 96 h. AID 504834. P. falciparum luciferase reporter growth, 96 h. Potency, µM (highest dose often 28.7 µM), for the others: top-dose activity change, negative = inhibition, hits mostly inhibitors. actives 6.9% (n = 320,000)
#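 Two-generation exposure (96 h) targets delayed-death phenotype. Reporter parasites carrying integrated firefly luciferase, in red cells at 2% hematocrit and 0.05% parasitemia final, kept at 37 C, 5% CO2; luminescence loss indicates inhibition.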
# AmpC inh no detg = inhibitors of E. coli AmpC beta-lactamase without detergent; P00811; AmpC nitrocefin hydrolysis, absorbance 480 nm, 0.0001% Triton; Potency, µM (doses to about 57.1 µM), for the others: at the top dose activity change, negative = inhibition, usual class: inhibitors; actives 0.52% (n = 330,000);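 note: plate controls were no compound for no effect and no enzyme for full effect; nearly all actives have a fitted effect of over 20% in size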
#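 AmpC (5.3 nM in the dispensed reagent) in 20 mM phosphate pH 7.0 with 0.01% (detergent screen) or 0.0001% Triton X-100 was preincubated with compounds for 15 min at room temperature. Nitrocefin was then added from an 800 uM solution, and hydrolysis was followed at 480 nm.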
# HCV inhibitor = inhibitors of hepatitis C virus infection. Huh7.5.1 HCVcc-Cre infection, luciferase reporter, 44 h. Potency, µM (doses to about 41.8 µM), without a hit: top-dose activity change, negative = inhibition, hits mostly inhibitors. actives 3.4% (n = 340,000)
#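 Cells (1,000/well) were plated 4 h before compound, then infected with HCVcc-Cre virus (~0.5 moi). After 44 h further culture, infection was read as luciferase luminescence following a 15 min substrate incubation at room temperature.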
# Starred values were filed as active, the others as inactive; u = inconclusive; x = no result shown; [ ] = remark or other dose. Calls come from the whole dose curve; as a rule, active = well fitted curve in the direction sought with a large enough effect; inconclusive = small, poorly fitted or top-dose-only effect, or another doubt; inactive = no such curve, though single readings can be large; an effect the other way counts as inactive or inconclusive. Unless noted, % is set by controls: 0 for no effect and ±100 for the full control effect; potency is the fitted concentration of half-maximal effect.
SMILES,AMA1-RON2 inh,Pf growth 48h,AmpC detergent,Pf growth 96h,AmpC inh no detg,HCV inhibitor
COc1ccc(-c2cn3nc(N4CCCC(C(=O)NCc5ccccc5OC)C4)sc3n2)cc1 (centres undefined),x,x,15%,x,x,x
COc1ccccc1NC(=O)c1oc2ccccc2c1NC(=O)c1ccc(S(=O)(=O)N(C)C)cc1,x,x,13%,x,x,x
O=S(=O)(c1ccc2c(c1)oc1ccccc12)N1CCOCC1,-5%,13µM*,-1%,20%,-9%,u
CCCCn1c(NC(=O)C2CCCCC2)nc2ccccc21,32%,u,-1%,x,-22%,13µM*
CCCn1c(N)c(C(=O)CSc2nc(N)cc(=O)[nH]2)c(=O)n(C)c1=O,-8%,u,u,4.7µM*,-13%,2%
CCC(=O)[C@@]1(C)[C@H](C)C[C@H]2[C@@H]3CCC4=CC(=O)C=C[C@]4(C)[C@H]3[C@@H](O)C[C@@]21C,0%,2.3µM*,u,5%,-14%,11%
Cc1ccc(S(=O)(=O)N2[C@@H](c3ccc(F)cc3)C(C(=O)O)=CC[C@H]2c2ccc3c(c2)OCO3)cc1,2%,u,-8%,12µM*,-26%,9%
CC(C)(C)NC(=O)C(c1ccncc1)N(C(=O)Cn1nnc(-c2ccc(F)cc2)n1)c1ccc(F)cc1 (centres undefined),3%,2.6µM*,1%,4%,30%,5%
COc1cc(C2CC(=O)Nc3c2c(C)nn3-c2nncc(-c3ccccc3)n2)cc(OC)c1OC (centres undefined),x,x,1%,x,x,x
Oc1c(/C=C/C=C/C=Nc2ccccc2)sc(=S)n1Cc1ccccc1,-7%,-10%,-2%,2%,13µM*,4%
Cc1cccc(C2=NC(C(F)(F)F)(C(F)(F)F)c3c(n(-c4ccc(F)cc4)c(=O)[nH]c3=O)N2)c1,11%,13µM*,1%,12µM*,-17%,u
Cc1ccc2c(CC(=O)N3CCN(S(=O)(=O)c4cccs4)CC3)coc2c1,1%,-13%,3%,x,-2%,-2%
COc1c(/C=N/Nc2nc(N3CCCCC3)nc(N3CCCCC3)n2)cccc1[N+](=O)[O-],-2%,u,4%,u,-12%,u
CCOC(=O)C1CCN(C(c2cccc(F)c2)c2c(O)cc(C)n(Cc3ccco3)c2=O)CC1 (centres undefined),x,x,22%,x,x,x
CC(=O)c1cccc(NC(=O)CCc2nnc3ccc(N4CCOCC4)nn23)c1,7%,-11%,-3%,10µM*,-7%,4%
Cc1ccc2c(C)nc(N/C(N)=N/S(=O)(=O)c3ccc([N+](=O)[O-])cc3)nc2c1,0%,u,1%,u,-11%,u
Nc1ccc(C(=O)n2c3ccccc3c3ccccc32)cc1,-7%,-12%,u,2.3µM*,-27%,u
N=C1c2ccccc2CN1c1ccc(N2CCOCC2)c(S(=O)(=O)Nc2ccc(Cl)cc2)c1,x,u,2%,9.3µM*,61%,x
COc1ccc(CNCC(O)COc2ccc(C(C)(C)c3ccccc3)cc2)cc1 (centres undefined),-20%,9.3µM*,-8%,u,62%,5%
CN(C(=O)COC(=O)c1c2c(nc3ccccc13)/C(=C/c1cccc([N+](=O)[O-])c1)CCC2)C1CCS(=O)(=O)C1 (centres undefined),-12%[2.32 µM],u,-11%,u,82%,1.8µM*
O=C(Nc1ccc(OC(F)(F)F)cc1)C(NS(=O)(=O)c1cccc2nsnc12)c1ccccc1 (centres undefined),x,x,10%,x,x,x
COc1cccc(CN(C(=O)Cc2c[nH]c3ccccc23)C(C(=O)NC2CCCCC2)c2cccs2)c1 (centres undefined),-4%,9.3µM*,4%,12µM*,-3%,u
CC1CCCC(C)N1C(=O)CSc1nnc(COc2ccccc2)n1-c1ccccc1 (centres undefined),12%,x,u,15µM*,79%,7%
O=C(NN=Cc1c(O)ccc2ccccc12)C1CC1,41%,x,x,x,x,u
Cc1ccc(-c2onc(C)c2C)cc1S(=O)(=O)N1CCC(C)CC1,x,x,0%,x,x,x
SMILES,AMA1-RON2 inh,Pf growth 48h,AmpC detergent,Pf growth 96h,AmpC inh no detg,HCV inhibitor
O=C(Cc1ccccc1)N(Cc1cccnc1)c1nc2c(F)cc(F)cc2s1,x,x,-8%,x,x,x
COC(=O)C1=CNC=C(C(=O)OC)C1c1cccc(OC)c1,9%,u,-12%,30%,-16%,10%
COc1ccc(S(=O)(=O)CC2(O)CCN(C(=O)C(C)(C)C)CC2)cc1,2%,257%,-14%,37%,-2%,0%
Cc1cc2c(c3oc(=O)c4ccccc4c13)CN(Cc1ccc(F)cc1)CO2,x,x,25%,x,x,x
CC(C)C(NS(=O)(=O)c1cccs1)C(=O)NCc1ccc2c(c1)OCO2 (centres undefined),-1%,11%,-1%,-9%,40µM*,3%
O=C(Nc1cccc(Cl)c1)C1COc2ccccc2O1 (centres undefined),5%,-2%,4%,1.7µM*,-20%,18%
Cc1ccc(C)c(N2CCN(c3c(CN4CCCC4)c(=O)oc4ccccc34)CC2)c1,x,x,19%,x,x,x
Cc1cccc(C)c1NC(=O)C(c1cccs1)N(Cc1ccco1)C(=O)Cn1nnc2ccccc21 (centres undefined),13%,6.6µM*,u,x,2%,0%
Brc1cccc(Nc2nc(-c3cccnc3)cs2)c1,-14%,0%,-7%,102%,-38%,10µM*
C/C(=N/NC(=O)c1nnn(-c2nonc2N)c1-c1ccccc1)c1ccncc1,14%,17%,1%,7.4µM*,13%,7%
CCCCC(CC)CNC(=O)CCCn1c(=O)[nH]c2ccsc2c1=O (centres undefined),x,x,-7%,x,x,x
COc1ccccc1NC(=O)CSc1nnc(COc2ccc(Cl)cc2)n1Cc1ccco1,-13%,u,u,0%,9%,11µM*
Cc1ccc(NC(=O)Cn2cc3c(n2)CCCCC3)cc1,x,x,4%,x,x,x
CCOc1ccc(OCC(=O)Nc2ccccc2N2CCCC2)cc1,u,u,0%,12µM*,-3%,u
COCc1nnc(NC(=O)c2ccco2)s1,6%,18%,u,x,-9%,19%
C/C(=N/NS(=O)(=O)c1ccc(C)cc1)c1c[nH]c2ccccc12,-5%,0%,-12%,1.3µM*,-37%,6%
COc1ccc(CNC(=O)c2c(O)c3cc(OC)c(OC)cc3[nH]c2=O)cc1OC,2%,-2%,-9%,u,0%,-26%
CCN1CCN(C(c2cccs2)C(C)NC(=S)NC2CCCCC2)CC1 (centres undefined),-14%,-7%,-3%,-12%,-18%,u
